Source: PubChem
Most compounds without a hit are left out; they make up all but 10% or so of the library.
JMJD2A Tudor inh: qHTS Assay for Inhibitors of JMJD2A-Tudor Domain; AID 504339, 2011; 390,000 tested, 4.4% active; Potency, µM (doses to about 114 µM), hits mostly inhibitors; AlphaScreen JMJD2A-Tudor / H3K4me3 peptide binding; Lysine-specific demethylase 4A (Homo sapiens), O75164; note: nearly all actives have a fitted effect of over 50% in size
BAZ2B block: qHTS Assay for Inhibitors of BAZ2B | AID 504333, 2011 | AlphaScreen BAZ2B-H3K14Ac peptide displacement | Potency, µM (highest dose often 114 µM), actives largely listed as inhibitors | Bromodomain adjacent to zinc finger domain protein 2B (Homo sapiens), Q9UIF8 | 360,000 tested, 4.4% active; note: nearly all actives have a fitted effect of over 60% in size
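AlphaScreen luminescence quantifies BAZ2B engagement of H3K14Ac peptide; the protein and biotinylated peptide are both at 50 nM final, buffer PBS pH 7.4 with 0.01% Tween-20, all steps at room temperature.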
G9a block: qHTS Assay for Inhibitors of Histone Lysine Methyltransferase G9a. Histone-lysine N-methyltransferase EHMT2 (Homo sapiens), Q96KQ7. G9a H3K9 monomethylation, AlphaScreen, 2 h. Potency, µM (top dose mostly 102 µM), usual class: inhibitors. 350,000 tested, 8.8% active; note: nearly all actives have a fitted effect of over 75% in size
Target sequence (Q96KQ7 913-1193 limits assumed): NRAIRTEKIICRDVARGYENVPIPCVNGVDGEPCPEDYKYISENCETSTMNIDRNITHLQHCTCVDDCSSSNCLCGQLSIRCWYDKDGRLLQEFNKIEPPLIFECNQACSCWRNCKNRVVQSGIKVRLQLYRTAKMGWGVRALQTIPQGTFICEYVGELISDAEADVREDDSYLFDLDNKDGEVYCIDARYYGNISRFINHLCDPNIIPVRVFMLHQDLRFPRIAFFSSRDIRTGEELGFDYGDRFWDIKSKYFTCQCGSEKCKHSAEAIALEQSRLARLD
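Quantitative HTS format: methyltransferase activity on a biotin-tagged H3K9 peptide is measured by AlphaScreen, using a rabbit anti-monomethyl-H3K9 antibody with streptavidin donor and anti-IgG acceptor beads. Final levels are 20 nM enzyme, 500 nM peptide, 20 uM SAM; 2 h RT.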
HP1b binding inh: HTS for Inhibitors of HP1-beta Chromodomain Interactions with Methylated Histone Tails. 390,000 tested, 0.56% active. Chromobox protein homolog 1 (Homo sapiens), P83916. Potency, µM (series often up to 114 µM), hits mostly inhibitors. AlphaScreen HP1-beta / biotin-H3K9me3 peptide binding. AID 540317, 2011; note: nearly all actives have a fitted effect of over 70% in size
Target sequence (P83916 whole entry, looked up): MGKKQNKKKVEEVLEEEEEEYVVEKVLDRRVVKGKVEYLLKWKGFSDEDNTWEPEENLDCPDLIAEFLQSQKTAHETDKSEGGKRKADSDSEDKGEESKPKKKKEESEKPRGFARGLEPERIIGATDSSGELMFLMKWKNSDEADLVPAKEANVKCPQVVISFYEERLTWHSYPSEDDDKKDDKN
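AlphaScreen: HP1-beta (50 nM) preformed 30 min with biotin-H3(1-18)K9me3 peptide (50 nM) in PBS pH 7.4, 0.01% Tween-20. Compound added for 30 min at RT, then streptavidin donor/nickel chelate acceptor beads (10 ug/mL) for 30 min.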
GLS inh: qHTS for Inhibitors of Glutaminase (GLS); Glutaminase kidney isoform, mitochondrial (Homo sapiens), O94925; 410,000 tested, 0.21% active; AID 624170, 2012; GLS enzymatic activity, qHTS titration; Potency, µM (series often up to 45.5 µM), actives largely listed as inhibitors
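Two-point fluorescence kinetic (t0, 30 min RT) for hKGA; glutamate detected via glutamate oxidase–HRP–Amplex Red. Substrate: 1 mM L-glutamine solution; buffer 45 mM KH2PO4, pH 8.2.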
Numbers stand for hits; n = inactive; u = inconclusive; x = no result given; [ ] = dose if it differs, or a comment. Calls come from the whole dose curve; as a rule, active = well fitted curve in the direction sought with a large enough effect; inconclusive = small, poorly fitted or top-dose-only effect, or another doubt; inactive = no such curve, though single readings can be large; an effect the other way counts as inactive or inconclusive.

SMILES	JMJD2A Tudor inh	BAZ2B block	G9a block	HP1b binding inh	GLS inh
COc1ccc(C2=NN(C(N)=S)C(c3ccco3)C2)cc1 (stereo unspecified)	n	u	22µM	n	n
Cn1cccc1Cc1nnc(SCC(=O)NC2CCCC2)n1-c1ccc(F)cc1	n	n	70.8µM	n	n
O=C(CC1SC(=O)N(c2ccccc2)C1=O)Nc1ccc(Br)cc1 (stereo unspecified)	n	u	x	n	u
Cc1ccc(S(=O)(=O)Nc2cccnc2Oc2ccc(Cl)cc2)cc1	n	n	n	n	n
CC[C@H](C)[C@H](NC(N)=O)C(=O)Nc1ccccc1F	n	n	n	n	n
COc1cc(OC)cc(-c2cc3nc(C)c(CCC(=O)O)c(=O)n3[nH]2)c1	n	n	n	n	n
Oc1ccc(Br)cc1/C=N/n1c(COc2ccccc2)n[nH]c1=S	u	n	28.2µM	u	n
O=c1[nH]c2ccc(NCc3ccc(-c4ccc(Cl)cc4)o3)cc2[nH]1	n	u	n	n	n
CCCC(=O)OCCNc1cc(Sc2nccn2C)c2nonc2c1[N+](=O)[O-]	n	n	28µM	n	n
Cc1ccc(OCCn2c(=S)[nH]c3ccccc32)c(C(C)C)c1	n	u	x	n	n
CCOC(=O)c1[nH]c2ccc(Br)cc2c1NC(=O)CCN1CCC(C(=O)OCC)CC1	n[11.4 µM]	n	50.1µM	n	n
CC1=C(C(=O)Nc2ccc(F)cc2)C(c2ccc(C)o2)C2=C(CC(C)(C)CC2=O)N1 (stereo unspecified)	n	n	50µM	n	n
C[C@@H]1CN([C@@H](C)CO)C(=O)CCCn2nncc2CO[C@@H]1CN(C)C(=O)c1ccncc1	x	x	x	x	n
Cc1ccc(OCCC(=O)OCC(=O)c2ccc3c(c2)NC(=O)CO3)cc1	n	n	n	n	n
CN(C)S(=O)(=O)c1cccc(N=c2scc(-c3ccc4c(c3)NC(=O)CO4)n2CC2CCCO2)c1 (stereo unspecified)	u	50µM	n[12.7 µM]	u	n
C=CCOC(=O)/C=C/C(=O)NC(N)=O	u	n	8.9µM	18µM	n
CCOC(=O)c1cc(-c2ccccc2)nn1CCC#N	n	n	n	n	n
CC(C)Oc1ccc(C(=O)Nc2ccccc2N2CCCC2)cc1	n[11.4 µM]	u	45µM	u	n
CCOC(=O)c1cnc2c(-c3ccc(F)cc3)cnn2c1C(F)(F)F	35.5µM	n	n[12.7 µM]	n	n
COc1ccc(C2CC(=O)C(CS(=O)(=O)c3ccccc3)C(=O)C2)cc1 (stereo unspecified)	n[11.4 µM]	n	n	n	n
CCOC(=O)c1cnc2c(ccc3ccccc32)c1Nc1ccccc1OC	n	n	n	n	n
COc1ccccc1NC(=O)CCNS(=O)(=O)c1ccc2[nH]c(=O)oc2c1	35µM	n	n	n	n
Cc1cc(C)cc(N2C(=O)CSC2c2ccccn2)c1 (stereo unspecified)	n	n	n	n	n
CCCCC(=O)NC(c1ccc(Cl)cc1)c1ccc2cccnc2c1O (stereo unspecified)	56µM	x	x	n	n
O=C(c1cccc(S(=O)(=O)N2CCCCC2)c1)N1CCN(c2ccccc2)CC1	n	n	n	n	n
SMILES	JMJD2A Tudor inh	BAZ2B block	G9a block	HP1b binding inh	GLS inh
CCCC(C)c1nnc(NC(=O)C(=O)OCC)s1 (stereo unspecified)	18µM	56µM	u	u	n
O=S(=O)(c1cccs1)N1CN(Cc2cccs2)c2nc3ccccc3nc21	n	n	u	n	n
N=c1nc(N)nc2n1NC(c1ccc(F)cc1)=CS2	n	n	n[12.7 µM]	n	n
Cc1ccc(S(=O)(=O)NCCC(=O)N(C)Cc2cccs2)cc1	n	n	n[12.7 µM]	n	n
O=C(NCCCN1CCCC1)c1ccc(CS(=O)(=O)c2ccc(Br)cc2)o1	n	n	56µM	n	n
Cn1c(=O)c2c(ncn2CCCC(=N)N2CCOCC2)n(C)c1=O	50µM	n	n[12.7 µM]	n	n
